Test results reported in PubChem BioAssay AID576 (NMMLSC, 2007).
The whole screen tested about 24,000 compounds, of which about 150 (0.62%) were called active.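 How the source made its calls: active means fluorescence ratio above 2.44, which is 1 plus 3 SD of all ratios; inconclusive means signal too bright to measure linearly, ratio around 10 or more; inactive means fluorescence ratio below 2.44.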 The list comes from a sample in which actives are over-represented; it also holds similar structures and randomly drawn compounds.

Assay: intrinsic compound fluorescence with Jurkat cells – cell-based, flow cytometry, artefact control for VLA-4 allosteric ligand project, primary screen (AID 576);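 further: green fluorescence of cells measured with 488 nm excitation and 530 nm emission; tested at 10 µM compound in the well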
Conditions: compound autofluorescence, hits give high values, 1 = vehicle-only cell background

Row | SMILES | fluorescence ratio
1 | CCOC(=O)n1c(SCC(=O)N(CC)CC)nc2ccccc21 | 0.99 (inactive)
2 | COc1ccc(C(CC(=O)O)NC(=O)Cc2ccccc2)cc1 (stereo not drawn) | 0.92 (inactive)
3 | CCCS(=O)(=O)C(=C1Nc2ccccc2N1)S(=O)(=O)CCC | 1.04 (inactive)
4 | Cc1c(C(=O)Nc2ccccc2Cl)oc2ccc(S(=O)(=O)N3CCC4(CC3)OCCO4)cc12 | 0.97 (inactive)
5 | CCOC(=O)CSc1nnc(CNC(=O)c2cccs2)n1-c1ccccc1 | 1.06 (inactive)
6 | Cc1cc(C)c2c(n1)nn1c(N3CCN(c4cccc(Cl)c4)CC3)cc(C)nc21 | 1.1 (inactive)
7 | CCOC(=O)c1ccc(NC(=O)Cn2nnc(-c3ccc(C)cc3)n2)cc1 | 1.04 (inactive)
8 | Cc1ccccc1CSc1nnc(Cn2c(=O)sc3ccccc32)n1C | 0.88 (inactive)
9 | Cc1cccn2c(=O)c3cc(C(=O)N4COCC4(C)C)n(C)c3nc12 | 1.08 (inactive)
10 | CCOc1ccc(-c2nnc3ccc(SC)nn23)cc1 | 0.96 (inactive)
11 | Cc1ccc(NC(=O)NCC(c2cccnc2)N2CCOCC2)cc1 (stereo not drawn) | 0.96 (inactive)
12 | O=C(NCc1ccco1)c1cccn2c(=O)c3cc(Br)ccc3nc12 | 1 (inactive)
13 | COc1ccc(C2CC(c3ccc(Cl)cc3Cl)Nc3nc(N)nn32)cc1OC (stereo not drawn) | 1.06 (inactive)
14 | COc1ccc(N2C(=O)CCC(C(=O)Nc3ccccn3)C2c2ccc(OC)c(OC)c2)cc1 (stereo not drawn) | 1.01 (inactive)
15 | CCCCn1c(CN2CCN(CCO)CC2)nc2ccccc21 | 1.04 (inactive)
16 | C=CCNC(=O)CSc1nc2sc(C)c(C)c2c(=O)[nH]1 | 1.07 (inactive)
17 | CN1CCCc2cc(C#N)c(=O)[nH]c21 | 1 (inactive)
18 | CCOC(=O)N1CCC(O)(c2cc(C)c(C)cc2C)CC1 | 0.98 (inactive)
19 | COc1ccc(C2CC(c3ccccc3)Nc3ncnn32)cc1 (stereo not drawn) | 1.19 (inactive)
20 | O=C(CC1N=C2c3ccccc3N=C(SCc3ccccc3Cl)N2C1=O)NCc1ccco1 (stereo not drawn) | 1.18 (inactive)
21 | COCCn1c(=O)[nH]c2cc(C(=O)NCc3cccnc3)ccc2c1=O | 1.03 (inactive)

Row | SMILES | fluorescence ratio
22 | CCOc1ccc(N(CC(=O)OC)S(=O)(=O)c2c(C)noc2C)cc1 | 1.04 (inactive)
23 | CC1CCN(Cc2nc3c(c(=O)n(C)c(=O)n3C)n2Cc2cccc3ccccc23)CC1 | 1.06 (inactive)
24 | CC(=O)Nc1nonc1-c1nc2ccccc2n1Cc1ccccn1 | 1.24 (inactive)
25 | COCCOC(=O)C1=C(C)NC(=O)CC1c1cc2c(cc1Br)OCO2 (stereo not drawn) | 0.99 (inactive)
26 | CC1CSc2nnc(CCc3ccccc3)n21 (stereo not drawn) | 1 (inactive)
27 | O=c1c2ccccc2[nH]c(=S)n1CCN1CCC(=C(c2ccc(F)cc2)c2ccc(F)cc2)CC1 | 1.02 (inactive)
28 | Cc1noc(C)c1CSc1nc2cc(S(=O)(=O)N3CCOCC3)ccc2o1 | 1.05 (inactive)
29 | CSc1ccc(S(=O)(=O)Nc2cccc(F)c2)cc1 | 0.98 (inactive)
30 | CCN(CC(=O)Nc1ccc2c(c1)OCCO2)Cc1cc(=O)oc2cc(C)c(C)cc12 | 1.06 (inactive)
31 | COc1cccc(-c2nc3n(n2)C(c2ccccc2Cl)C(C(N)=O)=C(C)N3)c1 (stereo not drawn) | 1.01 (inactive)
32 | CCCC(=O)NC(C)C(c1cccs1)N1CCN(c2ccccc2)CC1 (stereo not drawn) | 1.12 (inactive)
33 | CCOC(=O)N1CCC(NC(=O)COc2cc(=O)n(C)c3ccccc23)CC1 | 0.98 (inactive)
34 | COc1cc(-n2c(C)nc3cc(C(=O)NCc4ccco4)ccc32)cc(OC)c1OC | 1.05 (inactive)
35 | CC(Sc1sc(=S)sc1SC(C)C(=O)O)C(=O)O (stereo not drawn) | 0.93 (inactive)
36 | COCCn1c(-c2ccc(OC)c(OC)c2)nc2ccccc21 | 1.05 (inactive)
37 | COC(=O)Cn1cc(C(=O)c2cccs2)c2ccccc21 | 0.93 (inactive)
38 | Cc1ccc(-n2nc3c(c2NC(=O)c2ccc4c(c2)OCO4)CSC3)c(C)c1 | 0.97 (inactive)
39 | CCN1CCCC1CNC(=O)Cn1cnc2ccc(S(=O)(=O)N3CCC(C)CC3)cc2c1=O (stereo not drawn) | 1.05 (inactive)
40 | Cc1nc(C)c2c(c1C(F)(F)F)-c1ccccc1C2(F)F | 1.11 (inactive)
41 | Fc1ccc2nc(N3CCCCC3)sc2c1 | 1.31 (inactive)
42 | Fc1ccc2nc(Nc3nc4c(s3)CCCC4)sc2c1 | 4.43 (active)

Row | SMILES | fluorescence ratio
43 | O=C(O)CC(c1ccccc1)n1cnnn1 (stereo not drawn) | 0.92 (inactive)
44 | Cc1cc(NS(=O)(=O)c2ccccc2)no1 | 0.95 (inactive)
45 | CCOC(=O)c1cnc(-n2nc(C)cc2C)nc1Nc1cccc(C(C)=O)c1 | 1.06 (inactive)
46 | O=C(Nc1ccccc1C(=O)N1CCOCC1)C1CCC(=O)N1C1CCCC1 (stereo not drawn) | 1.04 (inactive)
47 | N#CCCn1ncc2ccccc21 | 0.9 (inactive)
48 | Cc1ccc(S(=O)(=O)NCc2csc(C)n2)c(C)c1 | 0.95 (inactive)
49 | CC(=O)c1c(C)c[nH]c1C | 1.09 (inactive)
50 | CCOc1ccccc1NC(=O)C1CCN(S(=O)(=O)c2c(C)nn(C)c2C)CC1 | 1.02 (inactive)
51 | Cc1ccc(S(=O)(=O)NCc2cn3ccsc3n2)c(C)c1 | 1.07 (inactive)
52 | COc1ccccc1CNC(=O)Cn1cc2c(n1)CCCC2 | 1.04 (inactive)
53 | CS(=O)(=O)c1ccc2nc(NC(=O)C3C4C=CC(C4)C3C(=O)O)sc2c1 (stereo not drawn) | 1.05 (inactive)
54 | CCOC(=O)N1CCN(C(=O)c2cn(C)c3ccc(S(=O)(=O)N4CCCC4)cc3c2=O)CC1 | 1.07 (inactive)
55 | CCC1=C/C(=C\c2ccc3c(c2)OCO3)C(=O)S1 | 1.11 (inactive)
56 | COCCNC(=O)c1snc2ccc(Cl)cc12 | 1 (inactive)
57 | O=C(CN1C(=O)C2C3C=CC(C3)C2C1=O)NCCc1ccccc1Cl (stereo not drawn) | 1.19 (inactive)
58 | COCCN1Cc2cccc(C(=O)Nc3ccccc3OC)c2C1=O | 1.02 (inactive)
59 | c1cnn(-c2cc(N3CCOCC3)ncn2)c1 | 1.1 (inactive)
60 | CCOc1ccc(Cn2nnc(C(=O)NCc3ccccc3)c2N)cc1 | 1.02 (inactive)
61 | O=C(O)C1CCN(S(=O)(=O)N2CCOCC2)CC1 | 1 (inactive)
62 | O=C(CN1CCOc2ccccc21)N1CCC(Cc2ccccc2)CC1 | 1.07 (inactive)
63 | COc1ccccc1-c1c(C)nn2c(C)c(C(C)=O)cnc12 | 0.98 (inactive)
